Screens as filed in PubChem BioAssay.
This is a sample that favours compounds with a hit; in the whole collection about 0.77% have one here.
RE007 growth inh: less growth of the S. pombe RE007 Vpr strain | S. pombe RE007 Vpr strain, BacTiter-Glo ATP luminescence, 24 h | Potency, µM (top dose mostly 92.2 µM), most hits filed as inhibitors | 0.21% of 360,000 active | AID 651644; active = well fitted falling curve with a large enough effect; inconclusive = small, poorly fitted or top-dose-only effect; inactive = no such curve, though single readings can be large or run the other way; also: nearly all actives have a fitted effect of over 50% in size
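Fission yeast RE007 carrying one integrated HIV-1 vpr copy, seeded at OD 0.01 in PMG+AL medium with 23 nL pinned compound. Grown 24 h at 30 degrees; viability read by BacTiter-Glo luminescence after 5 min.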
LmPK inh: LmPK (Leishmania mexicana) enzyme inhibition | AID 1721 | Potency, µM (series often up to 57.5 µM), actives largely listed as inhibitors | purified LmPK, Kinase-Glo ATP luminescence, 1 h | 0.37% of 290,000 active | Q27686
Target sequence (Q27686 whole entry, looked up): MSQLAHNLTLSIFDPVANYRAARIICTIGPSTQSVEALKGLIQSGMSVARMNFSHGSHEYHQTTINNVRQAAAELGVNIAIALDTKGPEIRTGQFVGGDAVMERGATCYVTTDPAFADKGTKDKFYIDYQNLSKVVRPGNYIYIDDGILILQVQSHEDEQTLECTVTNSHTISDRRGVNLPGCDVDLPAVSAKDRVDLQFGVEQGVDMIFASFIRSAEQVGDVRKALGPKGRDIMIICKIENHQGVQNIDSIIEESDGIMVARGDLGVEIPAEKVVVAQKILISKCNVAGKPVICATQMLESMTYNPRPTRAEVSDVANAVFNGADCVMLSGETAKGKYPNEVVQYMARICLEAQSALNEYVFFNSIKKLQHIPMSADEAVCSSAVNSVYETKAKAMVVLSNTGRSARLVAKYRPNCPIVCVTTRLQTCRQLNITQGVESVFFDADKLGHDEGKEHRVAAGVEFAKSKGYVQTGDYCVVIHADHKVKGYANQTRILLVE
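ATP generated from ADP (0.1 mM) and PEP (0.5 mM) by 0.1 nM LmPK over 1 h at room temperature (pH 7.2 imidazole buffer) was detected by coupled luciferase luminescence. Values were normalized to uninhibited and no-enzyme wells.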
TbPYK inhibitor: blocks Trypanosoma brucei pyruvate kinase. TbPYK enzyme, Kinase-Glo Plus ATP luminescence, 45 min. Potency, µM (series often up to 76.8 µM), hits mostly inhibitors. 0.12% of 410,000 active; also: nearly all actives have a fitted effect of over 50% in size
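Quantitative HTS: titrated library compounds versus trypanosomal pyruvate kinase in TEA buffer (pH 7.2) containing KCl, MgCl2, BSA and Tween-20. Reactions were initiated with ADP, 130 uM final. Kinase-Glo Plus luminescence was read after 45 min at RT.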
NS1 function inh: inhibitors of influenza NS1 protein function | 0.4% of 270,000 active | Potency, µM (highest dose often 46.1 µM); calls by dose curve; also: actives are rising curves; nearly all actives have a fitted effect of over 50% in size
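S. cerevisiae expressing influenza A NS1, grown in glucose, washed, then diluted 1:100 into pH 6.0 -URA galactose medium with 23 nl compound. Growth recovery read as OD600; NS1-free strain serves as control.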
NS1 inh valid: influenza NS1 function inhibition validation; shares compounds with NS1 function inh; influenza NS1 function cell assay, 15-point titration; activity change, negative = inhibition, % at 32.9 µM; 1,400 tested, under 10 active; AID 492980; calls by dose curve
Flu PR8 replic: influenza NS1 inhibitors: inhibition of influenza A/PR/8/34 replication; virus titer (log TCID50), log10 TCID50 at 5 µM; shares compounds with NS1 function inh; MDCK infected influenza A/PR/8/34, virus titer TCID50; stronger effect = lower value; 30% of 95 active; call rule not given here
Large screens that a line does not name were inactive (follow-up assays come after a bar, where shown). Unless noted, calls follow the shape of the dose curve; as a rule, active = well fitted curve in the direction sought with a large enough effect; inconclusive = small, poorly fitted or top-dose-only effect, or another doubt; inactive = no such curve, though single readings can be large; an effect the other way counts as inactive or inconclusive.

COc1cccc(-c2cc(=O)c3cc(NC(=O)c4ccc(N(C)C)cc4)ccc3[nH]2)c1	NS1 function inh 13µM | NS1 inh valid inactive
c1ccc(C2=Nn3c(Cn4nnc5ccccc54)nnc3SC2)cc1	none
O=C(CSc1nccc(=O)[nH]1)N1N=C2/C(=C/c3ccco3)CCCC2C1c1ccco1 (stereo unspecified)	none (no result: NS1 function inh)
CCOC(=O)c1cc2c(ccn2C)n1Cc1cc(C)ccc1C	none
Fc1ccc(-c2csc(N3CCC(c4ccccc4)C3)n2)cc1 (stereo unspecified)	TbPYK inhibitor inconclusive, NS1 function inh inconclusive | NS1 inh valid inactive
COc1ccc(-c2csc(Nc3ccc(S(=O)(=O)Nc4cc(OC)nc(OC)n4)cc3)n2)cc1	NS1 function inh 13µM | NS1 inh valid inactive | Flu PR8 replic inactive
CCCN(CCC)C1=N/C(=C\c2ccco2)C(=O)N1c1ccccc1	NS1 function inh 1.1µM | NS1 inh valid inactive
O=C1/C(=C/c2cccnc2)Oc2cc(OS(=O)(=O)c3ccc(Cl)cc3)ccc21	NS1 function inh 3.5µM | NS1 inh valid inactive
CCn1c(SCC(=O)NCc2ccco2)nnc1-c1ccncc1	none (no result: RE007 growth inh, TbPYK inhibitor, NS1 function inh)
CN(C)c1ccc(C(=O)OCC(=O)N2CCOCC2)cc1	NS1 function inh inconclusive | NS1 inh valid inactive
CS(=O)(=O)N(CC(=O)Nc1ccccc1Sc1ccccc1)C1CCCCC1	NS1 function inh inconclusive | NS1 inh valid inactive
CCC(C(=O)Nc1ccccc1C(=O)OC)n1c(C)c2cnn(-c3ccccc3)c(=O)c2c1C (stereo unspecified)	none (no result: RE007 growth inh, LmPK inh, NS1 function inh)
Cc1ccc(S(=O)(=O)CCC(=O)OCC(=O)N2CC(=O)Nc3ccccc32)cc1	NS1 function inh inconclusive | NS1 inh valid inactive
CCOC(=O)COc1c(OC)cc(Cl)cc1C1Nc2ccccc2C(=O)N1c1ccc(F)cc1 (stereo unspecified)	NS1 function inh 12.6µM | NS1 inh valid inactive
COc1ccc(-c2cc3nc(C)cc(-c4ccc(OC)cc4)n3n2)cc1	none
CC1(C(=O)O)CCC2(C)CCC3(C)C(=CC(=O)[C@@H]4C5(C)CC[C@H](O[C@H]6O[C@H](C(=O)O)C(O)C(O)[C@H]6O[C@@H]6O[C@H](C(=O)O)C(O)C(O)C6O)C(C)(C)[C@@H]5CCC43C)[C@@H]2C1 (stereo partly specified)	none (no result: RE007 growth inh, LmPK inh, NS1 function inh)
COCCNC(=O)CCc1ccc(S(=O)(=O)Nc2ccc(C)cc2)cc1	NS1 function inh 15.8µM | NS1 inh valid inactive
N=C1N=C(N)c2cc3ccccc3cc21	none (no result: RE007 growth inh, LmPK inh, NS1 function inh)
O=c1cc(O)n(-c2ccccc2F)c(=S)[nH]1	NS1 function inh 3.16µM | NS1 inh valid inactive
Cc1ccc(C(=O)Nc2ccccc2C(=O)O)cc1S(=O)(=O)NC1CCCCC1	NS1 function inh 14.1µM | NS1 inh valid inactive | Flu PR8 replic inactive
CCOc1ccc(NC(=O)c2cccnc2C(=O)O)cc1	NS1 function inh 4.5µM | NS1 inh valid inactive
COc1cccc(NS(=O)(=O)c2ccc3c(c2)C2C=CCC2C(c2ccc(C(=O)O)cc2)N3)c1 (stereo unspecified)	TbPYK inhibitor inconclusive, NS1 function inh 10µM | NS1 inh valid inactive
CCCn1c(C)cc(/C=C(\C#N)C(=O)OCC(=O)NC(=O)NC(C)(C)C)c1C	NS1 function inh 3.2µM | NS1 inh valid inactive
NCC[C@H](O)C(=O)N[C@H]1C[C@@H](N)[C@@H](O[C@H]2O[C@@H](CN)[C@@H](O)[C@@H](O)[C@@H]2N)[C@@H](O[C@H]2O[C@@H](CO)[C@@H](O)[C@@H]2O)[C@@H]1O	none (no result: RE007 growth inh, LmPK inh, NS1 function inh)
Cc1ccc(NS(=O)(=O)c2cccc(C(=O)NCCc3c[nH]c4ccccc34)c2)c(C)c1	NS1 function inh 11µM | NS1 inh valid inactive
CSCC[C@H](NC(=O)[C@H](Cc1ccccc1)n1c(=O)[nH]c2ccccc2c1=O)C(=O)NCC1CCC(C(=O)O)CC1 (stereo partly specified)	NS1 function inh 11.2µM | NS1 inh valid inactive
NNC(=O)c1csc(CS(=O)(=O)c2ccc(Cl)cc2)n1	none
C[C@@H](C(=O)Nc1ccc2ccccc2c1)[C@@H]1C[C@@]1(C)[C@@H](NC(=O)c1ccccc1)c1ccccc1	NS1 function inh 12.6µM | NS1 inh valid inactive | Flu PR8 replic inactive
COc1ccc(C2CC(c3cccc(Cl)c3)n3nc(N)nc3N2)cc1 (stereo unspecified)	none
Cc1ccc(NC(=O)C(Nc2ccccc2)c2ccccc2)cc1 (stereo unspecified)	none
CN(c1nnc(NC(=O)Nc2ccccc2C(F)(F)F)s1)C1CCCCC1	none (no result: RE007 growth inh, LmPK inh, NS1 function inh)
COc1ccc(-n2c(=O)c3sc4ccccc4c3n(Cc3ccccc3)c2=O)cc1	none (no result: RE007 growth inh, LmPK inh, NS1 function inh)
O=c1ccn([C@@H]2O[C@H](CO)[C@@H](O)[C@H]2O)c(=O)[nH]1	NS1 function inh 12.6µM | NS1 inh valid inconclusive
c1ccc(-n2cnc3cc(NCc4ccccn4)ccc32)cc1	none
C[C@@H](C(=O)Nc1ccc2ccccc2c1)[C@H]1C[C@]1(C)[C@H](NS(=O)(=O)c1ccc(-c2ccccc2)cc1)c1ccccc1	NS1 function inh inconclusive
Cc1cc(OCC(=O)NC(Cc2ccc(Cl)cc2)C(=O)O)c2c(C)c(C)c(=O)oc2c1 (stereo unspecified)	NS1 function inh 7.9µM | NS1 inh valid inconclusive | Flu PR8 replic inactive
CCC(C)C(NC(=O)c1ccccc1NC(=O)c1ccco1)C(=O)NC1CCCCC1 (stereo unspecified)	NS1 function inh 4.47µM | NS1 inh valid inactive
Cc1ccc(C)c(OCCn2c(-c3ccc(Cl)cc3)nc3ccccc3c2=O)c1C	none (no result: RE007 growth inh, LmPK inh, NS1 function inh)
CCC(C)(C)c1ccc(CC(C)CN2C[C@@H](C)O[C@@H](C)C2)cc1 (stereo partly specified)	none (no result: RE007 growth inh, LmPK inh, NS1 function inh)
Cc1ccccc1NC(=S)NCc1ccc2c(c1)cc(C)n2C	NS1 function inh inconclusive
COc1cccc(CC(=O)Nc2ccc(-c3nc4ccccc4s3)cc2)c1	none (no result: RE007 growth inh, LmPK inh, NS1 function inh)
CC(=O)C(Cl)C(=O)Nc1ccccc1 (stereo unspecified)	TbPYK inhibitor inconclusive
Cc1[nH][nH]c(=O)c1C(c1c(C)[nH][nH]c1=O)c1cn(Cc2cccc3ccccc23)c2ccccc12	NS1 function inh 13µM | NS1 inh valid inactive
CCOC(=O)C1=C(C)Nc2sc(C(=O)c3ccc(F)cc3)c(N)c2C1c1ccc(C(=O)OC)cc1 (stereo unspecified)	NS1 function inh inconclusive
CCCNC(=O)COC(=O)/C(C#N)=C/c1cc(C)n(CCC)c1C	none (no result: NS1 function inh)
COC(=O)C1=C(C(=O)OC)[C@@H]2N(C)c3ccccc3[C@@]23C[C@@H](CO)N(C(=O)c2cc(C)oc2C)C3=N1	none (no result: RE007 growth inh, TbPYK inhibitor, NS1 function inh)
CCCCc1cc2c(cn1)=C(OC(=O)C1CCCC1)C(C)(OC(=O)CC)C(=O)C=2 (stereo unspecified)	none (no result: RE007 growth inh, TbPYK inhibitor, NS1 function inh)
FC(F)Oc1ccc(/C=N/c2c(-c3ccc(OC(F)F)cc3)nc3n2CCS3)cc1	NS1 function inh 12.6µM | NS1 inh valid inactive
CC1CC(C)CN(c2ccc(C(=O)NCc3ccc4c(c3)OCO4)cc2[N+](=O)[O-])C1 (stereo unspecified)	NS1 function inh 10µM | NS1 inh valid inactive
Cc1cccc(NC(=O)C2CCC(CNS(=O)(=O)c3ccc4c(c3)CCCC(=O)N4)CC2)c1C (stereo unspecified)	none (no result: RE007 growth inh, LmPK inh, NS1 function inh)
CCCCOP(=O)(c1ccc(N(C)C)cc1)C(Nc1ccccc1)c1ccccc1 (stereo unspecified)	none
Cc1cc(OCC(=O)NC(Cc2ccc(Cl)cc2)C(=O)O)c2c3c(c(=O)oc2c1)CCCC3 (stereo unspecified)	NS1 function inh 3.2µM | NS1 inh valid inactive
CC(=O)c1cc(C#N)c(Oc2cc(C)cc(C)c2)nc1C	TbPYK inhibitor inconclusive
CCOC(=O)c1ccccc1NC(=O)Cn1c(=O)n(CCC(=O)NCc2ccccc2OC)c(=O)c2ccccc21	none (no result: RE007 growth inh, LmPK inh, NS1 function inh)
